Screening data from PubChem.
Only some compounds are listed: those with a hit (about 0.84% of all), similar ones and a draw of the others.
NCOA2 inhibitor: inhibition of GAL4-SRC2 driven luciferase reporter, primary screen, SRC2 inhibitor project, cell-based, luminescence. 0.17% of 370,000 active. HEK293 GAL4-SRC2 luciferase reporter. Nuclear receptor coactivator 2 (Homo sapiens), Q15596. AID 651957, 2012. inhibition, % at 9 µM;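 active = inhibition above the mean inhibition of all tested compounds plus 3 SD, set per campaign, cut at about 52% in these data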;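 note: 0% = DMSO treated cells and 100% = cells given Gossypol at 36 µM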
COUP-TFII inh: NR2F2 transcriptional activity inhibitors, primary screen, cell-based, luciferase reporter, HEK293T, luminescence; 0.7% of 370,000 active; HEK293T NGFI-A luciferase reporter; inhibition, % at 8.6 µM;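 active = inhibition above a per-plate cutoff, mean inhibition of test wells between control levels plus 3 SD, cut at about 38% in these data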;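 note: cells cotransfected with COUP-TFII expression vector driving the NGFI-A reporter; 0% = median of COUP-TF2 test wells and 100% = reporter-only cells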
SRC3 inh: SRC3 coactivator transcriptional activity inhibitors, primary screen, cell-based, luminescence; AID 588352, 2011; inhibition, % at 3.6 µM; 0.17% of 360,000 active; Nuclear receptor coactivator 3 (Homo sapiens), Q9Y6Q9; HEK293 GAL4-SRC3 luciferase reporter;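 active = inhibition above a per-campaign cutoff, the mean of all compounds plus 3 SD, cut at about 60% in these data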;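 note: 0% = DMSO-treated cells and 100% = gossypol-treated cells at 36 µM; higher means less SRC3-driven luciferase light from the GAL4 reporter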
SRC1 inh: SRC1 coactivator transcriptional activity inhibitors, primary screen, cell-based, luminescence. Nuclear receptor coactivator 1 (Homo sapiens), Q15788. HEK293 GAL4-SRC1 luciferase reporter. inhibition, % at 3.6 µM. 0.12% of 360,000 active. AID 588354, 2011;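 active = inhibition above the campaign mean plus 3 SD, with each screening campaign given its own cutoff, cut at about 60% in these data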;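 note: 0% = DMSO treated cells and 100% = gossypol at 36 µM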
NR5A2 inv ag: LRH-1 (NR5A2) inverse agonists, primary screen, cell-based, luminescence, HEK293T, StAR-luciferase reporter | Nuclear receptor subfamily 5 group A member 2 (Homo sapiens), O00482 | LRH-1 transfected, 24 h | inhibition, % at 3.6 µM | 0.13% of 360,000 active | AID 602396, 2012;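 active = inhibition above the mean inhibition of all tested compounds plus 3 SD, cut at about 73% in these data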;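 note: 0% = DMSO wells and 100% = reporter-only cells lacking LRH-1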
VP16 Luc counter: Gal4-VP16 luciferase reporter inhibitors, counter-screen for COUP-TFII antagonist project, cell-based, luminescence, HEK293 | shares compounds with COUP-TFII inh | inhibition, % at 8.5 µM | 25% of 2,500 active | AID 687007, 2013; in the data active = inhibition above about 13%
NR2F2 inh conf: NR2F2 transcriptional activity inhibitors, confirmation, cell-based, luciferase reporter, HEK293, triplicate; shares compounds with COUP-TFII inh; HEK293 NGFI-A luciferase reporter, luminescence; 45% of 2,500 active; inhibition, % at 8.5 µM;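 active = mean inhibition over three repeats above a set limit taken from the earlier primary screen, cut at about 38% in these data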;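 note: 100% = cells given the luciferase reporter alone without the COUP-TF2 vector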
Active calls of the source: *; nt = no result shown; ! = a repeat was not active.

SMILES	NCOA2 inhibitor	COUP-TFII inh	SRC3 inh	SRC1 inh	NR5A2 inv ag	VP16 Luc counter	NR2F2 inh conf
CSc1nc(Cl)c(Br)c(N2CC2)n1	-15.2	21.1	-4.6	-4.5	15.1	nt	nt
C[n+]1c(-c2ccccc2)sc2ccccc21	4.7	15.2	-8.2	9.9	12.5	nt	nt
C[C@H]1CCCC(=O)CCC/C=C/c2cc(O)cc(O)c2C(=O)O1	-18.4	12.2	15.3	20.6	-13.4	nt	nt
CC(=O)OC1N=C(c2ccccc2Cl)c2cc(Br)ccc2NC1=O (stereo unspecified)	-14.1	4.7	5.0	12.8	7.4	nt	nt
C[C@@H]1O[C@@H](O[C@@H]2C=C3CCC4C(CC[C@]5(C)[C@@H](c6ccc(=O)oc6)CC[C@]45O)[C@@]3(C)CC2)[C@H](O)[C@H](O)[C@H]1O (stereo partly specified)	71.2*	81.3*	92.5*	90.3*	102.9*	56.4*	82.3*
COc1ccc(-c2ccc3c(c2)CNCc2cnnn2-3)cc1	-26.3	-29.2	-45.7	-71.7	-124.5	nt	nt
CCCCN1C(=O)C(C2c3ccccc3C(=O)N2Cc2ccccc2)C(=O)NC1=S (stereo unspecified)	-29.9	-0.9	7.0	-24.7	-5.5	nt	nt
Nc1ncnc2c1ccn2[C@@H]1O[C@H](CO)[C@@H](O)[C@H]1O	63.6*	63.7*	89.2*	81.8*	102.6*	32.1*	50.6*
CC(=O)OC[C@]12CCC(C)=C[C@H]1O[C@@H]1[C@H](O)[C@@H](OC(C)=O)[C@@]2(C)[C@]12CO2	74.8*	91.2*	95.4*	95.1*	101.9*	18.0*	89.9*
CC(=O)OC1C(O)C(C)OC(OC2C(OC(=O)C3CCC4C(C3)OC3(CC(OC(=O)/C=C/c5ccccc5)C(C)CO3)C43CO3)OC(C)C(O)C2OC(C)=O)C1O (stereo unspecified)	72.2*	90.7*	94.9*	95.5*	98.7*	22.6*	87.2*
CCOC(=O)[C@]12Cc3cc(C)ccc3[C@H]1N(C1CCCCC1)C(=O)c1cc(OC)ccc12	19.4	52.3*	nt	nt	94.0*	25.5*	35.8
CCCNS(=O)(=O)c1ccc(OCC(=O)N2CCN(Cc3ccc4c(c3)OCO4)CC2)c(C)c1	25.6	45.7*	12.6	14.3	31.0	1.3	21.4
Cc1cc(-c2ccccc2)cc(-c2ccccc2)[n+]1CCc1ccccc1	17.3	37.9*	56.6	38.8	62.6	15.4*	25.9
Cc1cc(C)c(S(=O)(=O)N2Cc3ccccc3-n3nncc3C2)c(C)c1	31.1	39.6*	-0.7	14.5	12.0	0.3	17.5
CC1=CC2OC3CC4OC(=O)C=CC=CC(C(C)O)OCC(O)C(C)CC(=O)OCC2(CC1O)C4(C)C31CO1 (stereo unspecified)	71.3*	89.8*	93.5*	94.9*	98.5*	23.1*	92.7*
COc1ccc(-n2nnnc2C(CCc2ccccc2)N2CCC(n3c(=O)[nH]c4ccccc43)CC2)cc1 (stereo unspecified)	-3.0	39.2*	52.9	40.6	41.4	0.8	22.5
CCC(c1nnnn1-c1ccc(OC)cc1)N1CCC(n2c(=O)[nH]c3ccccc32)CC1 (stereo unspecified)	-28.9	-5.7	-44.5	-21.5	10.0	nt	nt
NC(=S)c1cn(C2OC(CO)C(O)C2O)c2ncnc(N)c12 (stereo unspecified)	71.2*	68.2*	88.3*	88.5*	94.4*	52.7*	68.1*
CSc1ccc(C(=O)C2CCCN(Cc3cnc(SC)nc3)C2)cc1 (stereo unspecified)	10.3	-2.3	10.4	-5.1	-3.8	nt	nt
CC(C)OS(C)(=O)=O	-4.6	8.6	3.0	-11.0	-18.1	nt	nt
COc1ccc2nc(-c3ccc(CN4CCC(n5nnc6ccccc65)CC4)cc3)c(-c3ccccc3)nc2c1	2.1	18.5	nt	nt	nt	nt	nt
CCOC(=O)[C@]12Cc3cc(OC)ccc3[C@H]1N(C1CCCCC1)C(=O)c1cc(OC)ccc12	22.9	22.9	nt	nt	37.1	nt	nt
CN(C)c1ccc(/C=C/C=C/c2sc3ccccc3[n+]2C)cc1	8.7	27.6	38.7	31.8	46.9	nt	nt
COc1ccc(CC2NCC(O)C2OC(C)=O)cc1 (stereo unspecified)	67.8*	88.1*	94.8*	95.2*	102.5*	21.8*	81.6*
C[n+]1ccc(-c2ccccc2)c2ccccc21	11.8	40.0*	19.6	-6.3	31.5	-2.0	13.7
SMILES	NCOA2 inhibitor	COUP-TFII inh	SRC3 inh	SRC1 inh	NR5A2 inv ag	VP16 Luc counter	NR2F2 inh conf
C[C@@H]1CN([C@@H](C)CO)C(=O)CCCn2cc(nn2)CO[C@H]1CN(C)C(=O)Oc1cccc2ccccc12	16.5	3.0	1.2	-1.0	15.7	nt	nt
C[C@@H]1O[C@@H](O[C@@H]2C=C3CC[C@@H]4C(CC[C@]5(C)[C@@H](c6ccc(=O)oc6)CC[C@]45O)[C@@]3(C)CC2)[C@H](O)[C@H](O)[C@H]1O (stereo partly specified)	58.1*	72.6*	91.3*	93.3*	99.5*	54.8*	80.5*
CCN1C[C@@]2(COC)C3[C@@H](OC)[C@H]4[C@@H]1[C@@]3(C1C[C@H]3[C@H](OC(C)=O)C1[C@]4(OC(C)=O)C[C@H]3OC)[C@@H](OC)C[C@H]2OC(C)=O (stereo partly specified)	nt	nt	-14.6	-8.0	-2.5	nt	nt
CN(C)c1ccc(/C=C/c2cc[n+](C)c3ccccc23)cc1	-80.2	84.3*	66.7*!	68.0*!	86.4*	23.1*	81.7*
Cc1ccc2nc(-c3ccc(CN4CCC(n5nnc6ccccc65)CC4)cc3)c(-c3ccccc3)nc2c1	19.0	45.3*	nt	nt	nt	-2.6	10.2
COC(=O)C1=C(c2cccc(OCc3ccccc3)c2)C[C@@H]2CC[C@H]1N2C(=O)NCc1ccc(N(C)C)cc1	0.0	12.9	-12.9	-19.1	-9.3	nt	nt
O=c1c2ccccc2nc(-c2ccc(Cl)cc2Cl)n1-c1nccs1	15.3	8.1	-1.0	9.2	-0.6	nt	nt
C[C@H]1CCC/C=C/[C@@H]2C[C@H](O)C[C@H]2[C@H](O)/C=C/C(=O)O1	26.2	50.4*	68.1*!	23.2	89.7*	10.2	33.5
CC(=O)C1CCC2(O)C3CCC4=CC(=O)CCC4(C)C3CCC12C (stereo unspecified)	1.3	6.0	-4.3	2.2	16.2	nt	nt
COc1ccc(CC(=O)N2CCN(C)CC2)cc1	10.0	17.9	16.9	-13.5	1.3	nt	nt
